Laboratory results published in PubChem BioAssay (EPA / NIEHS).
The source made the active and inactive calls. Rule for the calls: active = hit-call score of the fitted dose curve at least 0.9, where 1 is the maximum; inactive = score below 0.9.

system: not listed separately; test: ATG_CRE_CIS: Attagene CIS-FACTORIAL HepG2 Assay for human cAMP Responsive Element (CRE) binding protein 3 (AID 2282926); settings: HepG2 CRE cis-reporter, Attagene multiplexed mRNA; actives raise or lower the signal
In short: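 We dosed HepG2 cells bearing multiple cis-promoter reporter units for 24 h and measured reporter mRNA by RT-PCR with capillary electrophoresis detection. Bidirectional concentration-response fitting used DMSO as negative control.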

Compound	outcome
Clc1ccc2c(Cl)ccnc2c1	inactive
CCCCCCCCCCCCCC[n+]1ccccc1	inactive
O=C(C=C(O)C(F)(F)F)C(F)(F)F	inactive
Cc1cccc2c1ccc1ccccc12	inactive
CCCCCCCCC1CCC(=O)O1 (centres undefined)	inactive
c1ccc(CNc2ncnc3c2ncn3C2CCCCO2)cc1 (centres undefined)	inactive
CCOC(OCC)C(=O)c1ccccc1	inactive
C[N+](C)(CCCNS(=O)(=O)CCC(F)(F)C(F)(F)C(F)(F)C(F)(F)C(F)(F)C(F)(F)F)CC(=O)[O-]	inactive
Nc1ccn([C@@H]2O[C@H](CO)[C@@H](O)C2O)c(=O)n1 (some centres undefined)	inactive
CC(C)(C)C1CCCCC1O (centres undefined)	inactive
Cc1cncc(C)c1	inactive
CC(=O)CC(C)C	inactive

molecular target: CCAAT/enhancer-binding protein beta (Homo sapiens) (UniProt P17676); test: ATG_C_EBP_CIS: Attagene CIS-FACTORIAL HepG2 Assay for human CCAAT/Enhancer Binding Protein (C/EBP) beta (AID 2282927); settings: HepG2 Attagene cis-factorial transcription factor reporter; actives raise or lower the signal
Sequence (P17676 whole entry, looked up): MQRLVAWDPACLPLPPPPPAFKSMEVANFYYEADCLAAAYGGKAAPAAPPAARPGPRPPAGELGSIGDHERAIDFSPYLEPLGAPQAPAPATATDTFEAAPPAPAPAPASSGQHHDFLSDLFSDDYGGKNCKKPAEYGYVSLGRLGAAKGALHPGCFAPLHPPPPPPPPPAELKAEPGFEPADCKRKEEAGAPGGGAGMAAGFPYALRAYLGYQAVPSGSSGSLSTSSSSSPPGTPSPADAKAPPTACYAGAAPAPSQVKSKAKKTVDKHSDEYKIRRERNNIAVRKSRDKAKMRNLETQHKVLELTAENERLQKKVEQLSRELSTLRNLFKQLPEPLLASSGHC
In short: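 HepG2, transient MRTU transfection, 24 h treatment. RT-PCR plus CE fluorescence; DMSO negative control, bidirectional fit.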

Compound	outcome	AC50
C=CC(=O)OCC(CO)(COCC(COC(=O)C=C)(COC(=O)C=C)COC(=O)C=C)COC(=O)C=C	inactive	
FC(F)(F)C(F)(F)C(F)(F)Br	inactive	
COCC1CCC(CO)CC1 (centres undefined)	inactive	
C=COC(=O)C(C)(C)CCCCCC	inactive	
CCCCc1ccc2ccccc2c1S(=O)(=O)O	inactive	
C=Cc1ccc(O)c(OC)c1	inactive	
FC(F)=C(F)C(F)(F)C(F)(F)C(F)(F)C(F)F	inactive	
NS(=O)(=O)O	inactive	
O=C1c2ccc(O)c(O)c2C(=O)c2c(O)ccc(O)c21	inactive	
CCOC(=O)CN[C@@H](C(=O)N1CC[C@H]1C(=O)NCc1ccc(/C(N)=N/O)cc1)C1CCCCC1	inactive	
CC(C)CCOCCC(C)C	inactive	
C=CC(=C)CC/C=C(\C)CCC=C(C)C	inactive	
Cc1ccc(N=Nc2c(O)ccc3ccccc23)c(C)c1	inactive	
C=CC(=O)OCCN(CC)CC		44.2 µM (active)
Cc1ccc(S(=O)(=O)O)cc1	inactive	
CCCCCCCCCCCCOC(=O)c1cc(O)c(O)c(O)c1	inactive	
CCCCCCCCCCCCCCCC(=O)OC	inactive	
CC1CCC(CO)CC1 (centres undefined)	inactive	
CCCCCC(C)OC(=O)COc1ccc(Cl)c2cccnc12 (centres undefined)	inactive	

Compound	outcome	AC50
FC(F)(F)N1C(F)(F)C(F)(F)OC(F)(F)C1(F)F	inactive	
C/C=C/C(=O)C1=C(C)CCCC1(C)C	inactive	
CCc1ccccc1O	inactive	
CNNCc1ccc(C(=O)NC(C)C)cc1	inactive	
CCCCCCCCCCCC[N+](C)(C)CCCCCCCCCCCC		16.4 µM (active)
Cc1cc(=O)oc2cc(O)ccc12	inactive	
Clc1ccc2c(Cl)ccnc2c1	inactive	
CCCCCCCCCCCCCC[n+]1ccccc1	inactive	
O=C(C=C(O)C(F)(F)F)C(F)(F)F	inactive	
Cc1cccc2c1ccc1ccccc12	inactive	
CCCCCCCCC1CCC(=O)O1 (centres undefined)	inactive	
c1ccc(CNc2ncnc3c2ncn3C2CCCCO2)cc1 (centres undefined)	inactive	
CCOC(OCC)C(=O)c1ccccc1	inactive	
C[N+](C)(CCCNS(=O)(=O)CCC(F)(F)C(F)(F)C(F)(F)C(F)(F)C(F)(F)C(F)(F)F)CC(=O)[O-]	inactive	
Nc1ccn([C@@H]2O[C@H](CO)[C@@H](O)C2O)c(=O)n1 (some centres undefined)	inactive	
CC(C)(C)C1CCCCC1O (centres undefined)	inactive	
Cc1cncc(C)c1	inactive	
CC(=O)CC(C)C	inactive	
